Drawing on PubChem BioAssay (NCI), this text covers growth for 37 molecules.

Each structure is given as a SMILES string. About 83,000 compounds went through this panel and 20% of them were active in at least one assay; those are over-represented in the sample as a whole.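 Percent growth is the endpoint: 0 to 100 indicates growth inhibition (40 means 60% inhibition), 0 means no net growth, and negative values indicate cell death.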 A number with no mark means an inactive call. Activity calls are given as the source filed them. The calls were made as follows: active = growth percent below 10; inactive = the rest.

This assay has as its system A549/ATCC NSCLC. Briefly: NCI-60 one-dose screen, 48 h (100 = growth as untreated, 0 = no growth, -100 = all killed). To be noted: 10 µM.
Consider `O=C1CC(=O)N(C(=O)c2nn(-c3ccc(Cl)cc3)cc2O)N1`, for which the growth is 44.5%. For `COc1ccc2c(c1)C(=O)/C(=C/c1ncc([N+](=O)[O-])n1C)O2` the value was -27.8% (active); for `S=C1N(c2ccccc2)CN(C2CCCCC2)CN1c1ccccc1`, 45.5%; for `COc1cc2cc(Oc3ccc(NC(=O)c4ccc(Cl)c(C(F)(F)F)c4)cc3)c(C)nc2cc1OC`, 13.8%. For `O=C1/C(=C/c2ccc([N+](=O)[O-])s2)Oc2cc(Cl)ccc21` the value was 4.06% (active). For `N#Cc1cnn(C(=O)c2nn(-c3ccc(Cl)cc3)cc2O)c1N` the value was 15.1%; for `O=C(CCC(C(=O)c1ccccc1)c1ccccc1)c1ccccc1` (configuration not stated), 61.9%; for `O=C1c2c(c(=O)[nH]c3ccccc23)CCN1Cc1ccccc1`, 103%. Take `Cc1ccc(C2NC(=S)N3C(c4ccc(C)cc4)NC(=S)N23)cc1` (configuration not stated): the growth was 32%. As for `COc1cc(-c2ccc(N=Nc3ccc4c(S(=O)(=O)O)ccc(N)c4c3O)c(OC)c2)ccc1N=Nc1ccc2c(S(=O)(=O)O)ccc(N)c2c1O`, the growth was 106%. `COc1ccc(C2CC(c3cc(OC)c(OC)c(OC)c3)=NN2)cc1` (configuration not stated): the growth is 51.7%. As to `CSc1nc2c(c(=O)n1C)CN(Cc1ccccc1)C(=O)CN2`, the growth was 91%. Consider `COc1ccc(C(=O)c2cc3c(OC)c(OC)c(OC)cc3[nH]2)cc1`, for which the growth is 36.6%.

With `COc1cc2c(Nc3ccc(-c4ccc(N)cc4)cc3)ncnc2c(OC)c1OC`, the growth was 29.2%. For `COc1ccc(N(C)c2ncnc3occ(C)c23)cc1` the value was 15%.

In the case of `O=C1/C=C/[C@@H](O)[C@@H]2C[C@@H](O)C[C@H]2/C=C/CCC[C@H](CCc2ccc(C(F)(F)F)cc2)O1`, the growth is 8.38% (active). For `COc1ccc2c(c1)C(=O)/C(=C/c1ccc([N+](=O)[O-])o1)O2` the value was -5.34% (active); for `Nc1ccc(CC[C@H]2CCC/C=C/[C@@H]3C[C@H](O)C[C@H]3[C@H](O)/C=C/C(=O)O2)cc1`, 11.9%; for `COc1ccc(/C=C2\CCCC3C2=Nc2ccccc2NC3c2ccc(OC)cc2)cc1` (configuration not stated), 88.5%. For `NC1=NC(c2ccccc2)C2=C(N1)/C(=C/c1ccccc1)CCC2` (configuration not stated) the value was 87%; for `Cc1c2c(nn1C(=O)c1nn(-c3ccc(Cl)cc3)cc1O)-c1ccccc1CC2`, 21.8%; for `COc1nc2c(c(=O)n1C)CN(c1ccccc1)C(=O)C(C)N2` (configuration not stated), 99.2%. For `COc1cccc2ccc(CC(O)(c3ccccc3)c3ccccc3)nc12` the value was 95.5%. For `CC(=O)Nc1ccc(S(=O)(=O)N/N=C(\C)c2ccc(C)cc2C)cc1`, the growth was 99.9%. On to `O=C(CSc1nnc(-c2cccnc2SCc2ccccc2)o1)Nc1nc(Cl)cc(Cl)n1`, for which the growth was 104%. For `CCN(CC)c1ccc(/C=C2\SC(=O)C(Nc3nnc(-c4cccnc4SCc4ccccc4)o3)C2=O)cc1` (configuration not stated), the growth was 12.2%. For `c1ccc(CSc2ncccc2-c2nnc(SCCN3CCOCC3)o2)cc1` the value was 112%; for `CS(=O)(=O)c1nccc(-c2c(-c3cccc(OCc4ccc(F)cc4)c3)nc3sccn23)n1`, 104%. For `Cc1ccc(NC(=S)NNC(=S)Nc2ccc(C)cc2)cc1` the value was 67%; for `Nc1ncc(-c2cnn(C3CCNCC3)c2)cc1-c1nc2ccccc2o1`, 7.74% (active). For `O=C(CNc1nnc(-c2cccnc2SCc2ccccc2)s1)Nc1nc(Cl)cc(Cl)n1` the value was 120%.

On to `CS(=O)(=O)c1nccc(-c2c(-c3cccc(OCCc4ccccc4)c3)nc3sccn23)n1`, for which the growth was 101%. Take `NC1=NC(c2ccc(Cl)cc2)C2=C(N1)/C(=C/c1ccc(Cl)cc1)CCC2` (configuration not stated): the growth was 66.7%.

Regarding `COc1cc2cc(Oc3ccc(NC(=O)c4cccc(C(F)(F)F)c4)cc3)c(C)nc2cc1OC`, the growth is 24.1%.

As for `COc1cc2cc(Oc3ccc(NC(=O)c4ccccc4)cc3)c(C)nc2cc1OC`, the growth was 89.6%. For `COc1ccc(Nc2cnc3cc(NS(=O)(=O)c4ccc(C)cc4)ccc3n2)cc1` the value was 66.2%; for `CCOC(=O)c1cc(C(=O)c2cc(OC)c(OC)c(OC)c2)n2ncc3ccccc3c12`, 54.8%.
